From PubChem BioAssay
BoNT F protease – BoNT F light chain protease inhibition | Multiplex microsphere protease cleavage assay, flow cytometry | inhibition, % at 10 µM | 0.22% of 360,000 active; in the data active = inhibition above about 35%, passing the limit was not always enough; inconclusive = no clear call, values can overlap the other calls; also: plate controls were buffer without enzyme for full effect and enzyme alone for no effect
Autofluor counter – flagged as autofluorescent in microsphere protease counterscreen; compound autofluorescence counterscreen, microsphere flow cytometry; active compounds read high; fluorescence intensity (no concentration beside the values); 3.1% of 360,000 active; AID 624483; in the data active = fluorescence intensity above about 16000; inconclusive = no clear call, values can overlap the other calls
PriA SSB inh – inhibitors of Klebsiella pneumoniae PriA binding to SSB C-terminal tail; AlphaScreen SSBct-PriA binding, biotinylated peptide; inhibition, % at 33 µM; 0.6% of 430,000 active; AID 1272365; in the data active = inhibition mostly above about 37%, no sharp cut-off; inactive = mostly below about 20%;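 also: plate controls were negative control peptide for no effect and reference peptide for full effect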
BoNT A protease – BoNT A light chain protease inhibition | 0.17% of 360,000 active | AID 588499 | multiplex microsphere protease substrate cleavage, flow cytometry | inhibition, % at 10 µM; also: plate controls were buffer without enzyme for full effect and enzyme alone for no effect
Anthrax LF prot – anthrax lethal factor protease inhibition | P15917 | multiplex microsphere protease cleavage assay, LF | inhibition, % at 10 µM | 0.12% of 360,000 active | AID 588501; also: plate controls were buffer without enzyme for full effect and enzyme alone for no effect
The depositor's hits bear a star; ? = inconclusive; · = no result shown. The list is not random: actives were taken first. Their share in the collection is about 3.1%. Rule as the data show it, unless noted: active = inhibition above about 30%; inconclusive = no clear call, values can overlap the other calls; inactive = below that.

SMILES | BoNT F protease | Autofluor counter | PriA SSB inh | BoNT A protease | Anthrax LF prot
CCCCNC(=O)CCNS(=O)(=O)c1ccc(Br)cc1 | -10 | 9229 | -8 | 0 | -3
CNc1nc(-c2c[nH]c3ccccc23)cs1 | ? | 1655 | 52* | ? | ?
O=C(NCCc1nc2c(c(C(F)(F)F)n1)CCCC2)c1ccc2c(c1)OCO2 | · | · | -24 | · | ·
O=C(c1ccccc1)c1ccccc1C(=O)c1ccccc1 | -37 | 3279 | -18 | -8 | 4
CSc1ccc([C@@H](O)CNC(=O)C(=O)NCc2cccs2)cc1 | · | · | -5 | · | ·
Nc1cc2c(cc1C(=O)c1ccc(Cl)cc1)OCCO2 | -1 | 22401* | -21 | ? | -3
Cc1nc(CCNC(=O)C2CCC(=O)N(CCc3cccc(F)c3)C2)sc1C (stereo not given) | -8 | 6170 | 6 | -1 | -7
COc1ccc(-c2ccc(C)c(NS(=O)(=O)c3ccc(NC(=O)C(C)C)cc3)c2)nn1 | · | · | 10 | · | ·
COCCn1c(NS(=O)(=O)c2ccc(C)cc2)c(S(=O)(=O)c2ccc(C)cc2)c2nc3ccccc3nc21 | · | · | 63* | · | ·
Cc1cc(=O)[nH]c(SCCCOc2ccccc2Cl)n1 | -1 | 20446* | -8 | -2 | -1
Nc1ccccc1Nc1cc(-c2ccccc2)nn1-c1ccccc1 | -42 | 1987 | 60* | -1 | -4
O=C(Nc1c2c(nn1-c1ccc(F)cc1)CS(=O)(=O)C2)C12CC3CC(CC(C3)C1)C2 | -3 | 24380* | 0 | ? | -2
Cc1ccc(C)c(S(=O)(=O)NCc2cccnc2)c1 | -4 | 21139* | -7 | -2 | -2
O=C(NCC1CCN(c2ccc(S(=O)(=O)N3CCOCC3)cc2)CC1)c1cccc(Cl)c1 | 18 | 18496* | 3 | -3 | -5
CCc1ccc(CCC(=O)Nc2nc(CC(C)=O)ns2)o1 | 1 | 16142* | -14 | 1 | -2
Cc1cc2nnc(SCC(=O)Nc3cccc(-c4nc5ccccc5s4)c3)n2c2ccccc12 | · | · | -17 | · | ·
Cc1ccc(C2C(=O)N(C3CCCC3)CC(=O)N2C2CCCCC2)cc1 (stereo not given) | 0 | 18594* | 0 | 2 | -4
CCn1nnc(NC(=O)c2cc3ccccc3o2)n1 | 2 | 21445* | -7 | 2 | 4
CSc1ccccc1C(=O)NCCn1ccnc1-c1ncccn1 | · | · | 97* | · | ·
CC(=O)Nc1cc(C)nn1-c1nc(C)cc(=O)[nH]1 | · | · | 24 | · | ·
Cn1c(N2CCNCC2)nc2ccccc21 | 0 | 19898* | -16 | 0 | 1
Cc1ccc(S(=O)(=O)N2CCSC2C(=O)O)cc1 (stereo not given) | 8 | 9796 | -5 | 1 | -4
O=C(Nc1nc(-c2ccccn2)cs1)c1cccc(F)c1 | · | · | 120* | · | ·
COc1cccc2sc(N3CC(C(=O)Nc4ccc(Br)cc4C)C3)nc12 | · | · | -10 | · | ·
CC(C)C(=O)Nc1ccc(SCC(=O)Nc2cccc(C(F)(F)F)c2)nn1 | · | · | -13 | · | ·
SMILES | BoNT F protease | Autofluor counter | PriA SSB inh | BoNT A protease | Anthrax LF prot
CN(C)c1nc(OCCOC(=O)COc2ccc(Cl)cc2Cl)nc(N(C)C)n1 | 1 | 21324* | -17 | 0 | -7
O=C(NCC1CCCO1)C1CCN(C(=O)c2ccc(Cl)cc2)CC1 (stereo not given) | -1 | 9001 | -8 | 1 | -11
O=C(NCC[C@H]1CCCCN1S(=O)(=O)c1ccc(Cl)cc1)C(=O)Nc1ccccc1Cl | · | · | 1 | · | ·
NC(=NOC(=O)CSc1ccccc1)c1ccc([N+](=O)[O-])cc1 | · | · | 23 | · | ·
CCSc1ccccc1C(=O)Nc1nc2ccc(NC(C)=O)cc2s1 | · | · | 22 | · | ·
COc1cccc(C(=O)N2CCCN(CCn3nc(C)cc3C)CC2)c1OC | · | · | -13 | · | ·
CCOc1ccc(NC(=O)N(CCN2CCOCC2)Cc2ccc3c(c2)CCCN3CC)cc1 | -10 | 3657 | 16 | 0 | -3
CC(c1ccccc1)C1C(C#N)=C(N)OC2=C1C(=O)CC(C)(C)C2 (stereo not given) | 0 | 23366* | 2 | -2 | -1
Cc1ncc(CC(=O)n2cc(C(=O)c3cc(F)ccc3O)cn2)s1 | -2 | 24032* | -16 | ? | 0
Cc1csc(NC(=O)CSc2ccc(NC(=O)c3cccc(F)c3)nn2)n1 | · | · | 5 | · | ·
O=C(NCn1cnccc1=O)c1ccccc1 | 0 | 23239* | -11 | 0 | -4
OCCN(Cc1ccccc1)Cc1cccc(C(F)(F)F)c1 | 1 | 23013* | -43 | 0 | -2
